In PubChem BioAssay (Tox21):
Records with an inconclusive call do not appear. The source made the active and inactive calls. Unless noted, calls come from the whole dose curve; as a rule, active = well fitted curve in the direction sought with a large enough effect in the repeat runs; inconclusive = weak or mixed curves; inactive = no such curve, though single readings can be large; an effect the other way counts as inactive or inconclusive.

Tests used:
[1] = qHTS assay to identify small molecule antagonists of the retinoid-related orphan receptor gamma (ROR-gamma) signaling pathway - cell viability counter screen (AID 1159520); note: % is set by controls: 0 for no effect and ±100 for the full control effect; nearly all actives have a fitted effect of over 50% in size
Outline: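 Cytotoxicity was read from cellular ATP (CellTiter-Glo luminescence) after 16 hr at 37 C with 1 uM doxycycline induction. The inducer was added 2 hr after compound transfer to Tet-on ROR gamma CHO cells.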

[2] = biological target: Nuclear receptor ROR-gamma (Homo sapiens) (UniProt P51449); experiment: qHTS assay to identify small molecule antagonists of the retinoid-related orphan receptor gamma (ROR-gamma) signaling pathway (AID 1159521;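 note: CHO cells with doxycycline inducible ROR-gamma driving an RORE luciferase reporter; top concentration of the series differs between compounds; % is set by controls: 0 for no effect and ±100 for the full control effect; nearly all actives have a fitted effect of over 50% in size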)
Outline: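 Readout: ONE-Glo luciferase luminescence, 30 min at room temperature. System: Tet-on RORγ CHO, RORE-LUC. Sequence: compound 2 h, doxycycline 1 uM final, 16 h at 37 C.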

[3] = qHTS assay to identify small molecule agonists of the AP-1 signaling pathway - cell viability counter screen (AID 1159525; calls by dose curve; note: nearly all actives have a fitted effect of over 55% in size)
Outline: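 Luminescent ATP readout (Cell Titer Glo, 30 min RT), normalised to DMSO and tetra n-octyl ammonium bromide controls. Cells were ME-180 AP-1-bla in 0.5% dialyzed FBS Opti-MEM, with a 5 h, 37 °C compound exposure.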

[4] = qHTS assay to identify small molecule agonists of the AP-1 signaling pathway (AID 1159526; calls by dose curve; note: % is set by controls: 0 for no effect and ±100 for the full control effect)
[5] = biological target: Retinoic acid receptor RXR-alpha (Homo sapiens) (UniProt P19793); experiment: qHTS assay to identify small molecule agonists of the RXR signaling pathway (AID 1159527; calls by dose curve; note: % is set by controls: 0 for no effect and ±100 for the full control effect; nearly all actives have a fitted effect of over 35% in size)
Outline: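 Reporter activation is measured as beta-lactamase activity via FRET substrate cleavage (emission 460/530 nm) in HEK 293T cells expressing an RXR-alpha-driven bla construct, following 16 hr compound exposure at 37 C.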

[6] = qHTS assay to identify small molecule agonists of the RXR signaling pathway - cell viability counter screen (AID 1159529); note: series mostly up to about 77 µM; % is set by controls: 0 for no effect and ±100 for the full control effect; nearly all actives have a fitted effect of over 50% in size
Outline: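 Tox21 10K compounds were tested for cytotoxicity against GeneBLAzer RXR-alpha HEK 293T cells grown in 2% charcoal-stripped FBS. Exposure lasted 16 hr at 37 C, 5% CO2; viability read by CellTiter-Glo luminescence.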

[7] = qHTS assay to identify small molecule antagonists of the retinoid acid receptor (RAR) signaling pathway - cell viability counter screen (AID 1159551); note: % is set by controls: 0 for no effect and ±100 for the full control effect; nearly all actives have a fitted effect of over 35% in size
Outline: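 C3RL4 RARE-luciferase cells, 1,000/well, incubated overnight, then dosed with compound plus 1 uM retinol (final). After 6 hr at 37 C, viability read by CellTiter-Glo ATP luminescence following 30 min at room temperature.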

[8] = qHTS assay to identify small molecule antagonists of the retinoic acid receptor (RAR) signaling pathway (AID 1159552; note: % is set by controls: 0 for no effect and ±100 for the full control effect; nearly all actives have a fitted effect of over 50% in size)
Outline: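 Overnight-plated C3RL4 reporter cells get compound, then retinol to 1 uM final; plates sit 6 hr at 37 C, 5% CO2. A luciferase reagent is added and light output recorded after 30 min at room temperature.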

[9] = qHTS assay to identify small molecule antagonists of the estrogen related receptor (ERR) signaling pathway from Tox21 library - cell viability counter screen (AID 1224834); note: % is set by controls: 0 for no effect and ±100 for the full control effect; nearly all actives have a fitted effect of over 30% in size
Outline: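 ERR reporter cells, 2,000 per well, rested 6 h, then exposed to compound in DMSO for 17.5 hours at 37 C. Viability read as fluorescence after 30 min with CellTiter-Fluor.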

Retinoic acid receptor RXR-alpha (Homo sapiens), sequence (P19793 whole entry, looked up): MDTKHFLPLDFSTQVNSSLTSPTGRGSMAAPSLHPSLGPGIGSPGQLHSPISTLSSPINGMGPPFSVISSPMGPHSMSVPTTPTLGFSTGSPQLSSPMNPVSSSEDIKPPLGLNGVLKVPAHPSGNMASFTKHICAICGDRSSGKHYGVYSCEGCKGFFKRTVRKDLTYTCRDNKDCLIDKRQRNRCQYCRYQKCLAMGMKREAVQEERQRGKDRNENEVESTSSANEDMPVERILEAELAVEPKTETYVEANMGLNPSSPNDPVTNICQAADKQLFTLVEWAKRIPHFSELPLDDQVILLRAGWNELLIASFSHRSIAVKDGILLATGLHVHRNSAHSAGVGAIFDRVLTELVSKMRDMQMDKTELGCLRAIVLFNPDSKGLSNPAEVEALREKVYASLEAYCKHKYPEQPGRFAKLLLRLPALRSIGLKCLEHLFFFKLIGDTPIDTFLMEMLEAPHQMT

Cc1cncc(C)c1
inactive: Potency [1] | Potency [2] | Potency [3] | Potency [4] | Potency [5] | Potency [6] | Potency [7] | Potency [8] | Potency [9]

Cc1cccc(C)n1
inactive: Potency [1] | Potency [2] | Potency [3] | Potency [4] | Potency [5] | Potency [6] | Potency [7] | Potency [8] | Potency [9]

Cc1cc(C)c(C=O)c(C)c1
inactive: Potency [1] | Potency [2] | Potency [3] | Potency [4] | Potency [5] | Potency [6] | Potency [7] | Potency [8] | Potency [9]

CC(C)=CCCC(C)O (centres undefined)
inactive: Potency [1] | Potency [2] | Potency [3] | Potency [4] | Potency [5] | Potency [6] | Potency [7] | Potency [8] | Potency [9]

CCCCCCS
inactive: Potency [1] | Potency [2] | Potency [3] | Potency [4] | Potency [5] | Potency [6] | Potency [7] | Potency [8] | Potency [9]

CCC(=O)CC(C)CC (centres undefined)
inactive: activity, negative = cytotoxicity [1] 6.35% [at 0.349 µM] | activity change, negative = inhibition [2] 0.102% [at 0.35 µM] | viability change, negative = cytotoxic [3] 5.42% [at 0.29 µM] | activation [4] -5.51% [at 0.29 µM] | activation [5] 2.44% [at 0.29 µM] | activity change, negative = cytotoxicity [6] -1.51% [at 0.29 µM] | activity change, negative = cytotoxicity [7] 0.29% [at 0.349 µM] | activity, negative = inhibition [8] -2.26% [at 0.349 µM] | viability change, negative = cytotoxic [9] 2.01% [at 0.349 µM]

CCCCCCCCCCCCCCCCCO
inactive: activity, negative = cytotoxicity [1] -0.0509% [at 19 µM] | activity change, negative = inhibition [2] -0.415% [at 19 µM] | viability change, negative = cytotoxic [3] -0.925% [at 15.8 µM] | activation [4] -5.53% [at 15.8 µM] | activation [5] 2.15% [at 15.8 µM] | activity change, negative = cytotoxicity [6] -0.179% [at 15.8 µM] | activity change, negative = cytotoxicity [7] 0.141% [at 19 µM] | activity, negative = inhibition [8] -5.96% [at 19 µM] | viability change, negative = cytotoxic [9] 0.981% [at 19 µM]

O=C=NCc1cccc(CN=C=O)c1
inactive: activity, negative = cytotoxicity [1] 5.39% [at 19 µM] | activity change, negative = inhibition [2] -2.4% [at 19 µM] | viability change, negative = cytotoxic [3] -10.1% [at 15.8 µM] | activation [4] -14% [at 15.8 µM] | activation [5] -0.945% [at 15.8 µM] | activity change, negative = cytotoxicity [6] -2.82% [at 15.8 µM] | activity change, negative = cytotoxicity [7] 2.07% [at 19 µM] | activity, negative = inhibition [8] 6.56% [at 19 µM] | viability change, negative = cytotoxic [9] 0.396% [at 19 µM]

CC1(C)COCN1
inactive: Potency [1] | Potency [2] | Potency [3] | Potency [4] | Potency [5] | Potency [6] | Potency [7] | Potency [8] | Potency [9]

CCCCCCCCCCc1ccccc1
inactive: Potency [1] | Potency [2] | Potency [3] | Potency [4] | Potency [5] | Potency [6] | Potency [7] | Potency [8] | Potency [9]

Clc1cccnc1
inactive: Potency [1] | Potency [2] | Potency [3] | Potency [4] | Potency [5] | Potency [6] | Potency [7] | Potency [8] | Potency [9]

C=CC/C=C/C/C=C/C/C=C/C
inactive: Potency [1] | Potency [2] | Potency [3] | Potency [4] | Potency [5] | Potency [6] | Potency [7] | Potency [8] | Potency [9]

CCCC(O)C(O)CO (centres undefined)
inactive: Potency [1] | Potency [2] | Potency [3] | Potency [4] | Potency [5] | Potency [6] | Potency [7] | Potency [8] | Potency [9]

Clc1nc2ccccc2s1
inactive: Potency [1] | Potency [2] | Potency [3] | Potency [4] | Potency [5] | Potency [6] | Potency [7] | Potency [8] | Potency [9]

CC(C)CCOCCC(C)C
inactive: Potency [1] | Potency [2] | Potency [3] | Potency [4] | Potency [5] | Potency [6] | Potency [8] | Potency [9]

C/C=C/c1ccc(OC)c(OC)c1
inactive: Potency [1] | Potency [2] | Potency [3] | Potency [4] | Potency [5] | Potency [6] | Potency [9]

Cn1cccc1
inactive: Potency [1] | Potency [2] | Potency [3] | Potency [4] | Potency [5] | Potency [6] | Potency [7] | Potency [8] | Potency [9]

CCOC(=O)CN
inactive: Potency [1] | Potency [2] | Potency [3] | Potency [4] | Potency [5] | Potency [6] | Potency [7] | Potency [8] | Potency [9]

CCOC(=O)CC(C)O (centres undefined)
inactive: Potency [1] | Potency [2] | Potency [3] | Potency [4] | Potency [6] | Potency [7] | Potency [8] | Potency [9]

CCOCN(C(=O)CS(=O)(=O)O)c1c(C)cccc1CC
inactive: Potency [1] | Potency [2] | Potency [3] | Potency [4] | Potency [5] | Potency [6] | Potency [7] | Potency [8] | Potency [9]

CCCCCCCCCCCCCc1ccccc1
inactive: Potency [1] | Potency [2] | Potency [3] | Potency [4] | Potency [5] | Potency [6] | Potency [8] | Potency [9]

CCOC(/C=C(\C)CCC=C(C)C)OCC
inactive: Potency [1] | Potency [2] | Potency [3] | Potency [4] | Potency [5] | Potency [6] | Potency [7] | Potency [8] | Potency [9]

CCCCCCCC(=O)OCC
inactive: Potency [1] | Potency [2] | Potency [3] | Potency [4] | Potency [6] | Potency [7] | Potency [8] | Potency [9]

CCC(C)C(=O)OC (centres undefined)
inactive: Potency [1] | Potency [2] | Potency [3] | Potency [4] | Potency [6] | Potency [7] | Potency [8] | Potency [9]
